# POLK inh: qHTS for Inhibitors of Polymerase Kappa; DNA polymerase kappa (Homo sapiens), Q9UBT6; purified Pol kappa, fluorescent DNA synthesis assay, 10 min; Potency, µM (top dose mostly 107 µM), for the others: at the top dose activity, negative = inhibition, usual class: inhibitors; 400,000 tested, 0.53% active; AID 588579, 2011; further: on the % scale 0 is the no-effect control and ±100 the full control effect
#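 Enzyme at 10 nM met test compounds for 15 min at room temperature. Substrate addition (50 nM final) began the reaction, which was monitored by fluorescence at 0 and 10 min.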
# GLS inh: qHTS for Inhibitors of Glutaminase (GLS); Glutaminase kidney isoform, mitochondrial (Homo sapiens), O94925; GLS enzymatic activity, qHTS titration; Potency, µM (highest dose often 45.5 µM), inactives show top-dose activity change, negative = inhibition, hits mostly inhibitors; 410,000 tested, 0.21% active; AID 624170, 2012; further: on the % scale 0 is the no-effect control and ±100 the full control effect
# Target sequence (O94925 whole entry, looked up, canonical isoform): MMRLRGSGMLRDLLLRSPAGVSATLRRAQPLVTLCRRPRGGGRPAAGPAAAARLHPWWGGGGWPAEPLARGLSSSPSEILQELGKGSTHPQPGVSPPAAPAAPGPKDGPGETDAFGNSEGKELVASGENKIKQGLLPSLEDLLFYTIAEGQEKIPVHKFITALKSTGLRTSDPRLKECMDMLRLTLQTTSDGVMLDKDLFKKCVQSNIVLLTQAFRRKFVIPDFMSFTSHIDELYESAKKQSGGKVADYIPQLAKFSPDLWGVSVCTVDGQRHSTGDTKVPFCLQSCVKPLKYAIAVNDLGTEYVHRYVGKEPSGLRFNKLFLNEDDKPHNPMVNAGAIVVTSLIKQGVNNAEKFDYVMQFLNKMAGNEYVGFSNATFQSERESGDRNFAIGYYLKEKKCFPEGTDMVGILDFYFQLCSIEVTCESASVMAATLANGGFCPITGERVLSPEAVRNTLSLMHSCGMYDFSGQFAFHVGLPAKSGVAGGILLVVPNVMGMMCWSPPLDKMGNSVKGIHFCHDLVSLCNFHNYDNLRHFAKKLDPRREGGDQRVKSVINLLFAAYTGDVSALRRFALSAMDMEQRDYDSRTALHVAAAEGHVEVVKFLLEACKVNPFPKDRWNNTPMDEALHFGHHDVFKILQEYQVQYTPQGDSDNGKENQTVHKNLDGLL
#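 Glutamate formation by hKGA was monitored fluorometrically using coupled glutamate oxidase, HRP and Amplex Red. Substrate was added as 1 mM L-glutamine solution; incubation was 30 min at RT after an initial read.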
# POLB inh: qHTS Assay for Inhibitors of DNA Polymerase Beta. P06746. Pol beta primer extension/strand displacement, fluorescence kinetic. Potency, µM (top dose mostly 114 µM), for the others: top-dose activity change, negative = inhibition, actives largely listed as inhibitors. 340,000 tested, 1.3% active. AID 485314, 2010; further: on the % scale 0 is the no-effect control and ±100 the full control effect
#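 Reaction started by 50 nM substrate onto compound-treated Pol beta (10 nM, 15 min preincubation, room temperature); plates read at 0 min and 10 min. Normalized concentration-effect data fitted by four-parameter Hill equation.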
# POLH inh: qHTS for Inhibitors of Polymerase Eta; DNA polymerase eta (Homo sapiens), Q9Y253; recombinant Pol eta, fluorescent DNA replication assay; Potency, µM (titrated, usually from 114 µM), inactives show at the top dose activity change, negative = inhibition, hits mostly inhibitors; 390,000 tested, 1.2% active; further: on the % scale 0 is the no-effect control and ±100 the full control effect
#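 Fluorescent replication assay: 50 nM final substrate added after a 15 min room-temperature compound preincubation with 10 nM enzyme. Signal taken at 0 min and again at 10 min.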
# APE1 inh: qHTS Assay for Inhibitors of the Human Apurinic/apyrimidinic Endonuclease 1 (APE1). DNA repair nuclease/redox regulator APEX1 (Homo sapiens), P27695. recombinant APE1, TAMRA/BHQ-2 abasic DNA cleavage fluorescence. Potency, µM (top dose mostly 65.8 µM), inactives show at the highest dose activity change, negative = inhibition, most hits filed as inhibitors. 350,000 tested, 0.35% active. AID 2517, 2012;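 further: plate controls were vehicle for no effect and reference inhibitor for full effect; nearly all actives have a fitted effect of over 55% in size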
#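 Substrate: short duplex with […] THF abasic site, 5'-TAMRA and 3'-BHQ-2, 50 nM final. APE1 at 0.75 nM, preincubated 15 min RT with compound. Fluorescence increase from first to third read measured activity.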
# Pol iota inh: qHTS for Inhibitors of Polymerase Iota; Pol iota fluorescent replication assay, 10 min; Potency, µM (doses to about 115 µM), without a hit: at the top dose activity, negative = inhibition, hits mostly inhibitors; 390,000 tested, 1% active; AID 588590, 2011
#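 Pol iota at 10 nM preincubated 15 min with compounds at room temperature; reaction started with fluorescent substrate, 50 nM final. Fluorescence read kinetically at 0 and 10 min; buffer-only wells as negative control.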
# * = called active by the depositor; ? = inconclusive; / = not tested or not shown; [ ] = remark or other dose. Sampled rows, rich in hits. Any-hit rate of the full collection: about 2.4%. The call rests on the fitted dose curve; in most records, active means well fitted curve in the direction sought with a large enough effect; inconclusive means small, poorly fitted or top-dose-only effect, or another doubt; inactive means no such curve, though single readings can be large; an effect the other way counts as inactive or inconclusive. Potency means the concentration at half of the fitted maximal effect.
SMILES,POLK inh,GLS inh,POLB inh,POLH inh,APE1 inh,Pol iota inh
O=C(O)COc1ccc2c(c1)O/C(=C\c1cccs1)C2=O,-4%,22%,1%,?,-6%,48%
O=C(N/N=C/c1cccnc1)c1cccc(NC(=O)c2ccc(Cl)cc2)c1,-20%,3%,40µM*,?,0%[12.4 µM],?
Cc1cc2c(n1-c1ccc(C(=O)O)cc1)CCCCC2,/,/,2.5µM*,/,6µM*,/
CCOc1cc(CNc2ccc(O)cc2)cc(Cl)c1OCc1ccccc1,-25%,25%,-29%,-12%,/,25µM*
Cc1cc(S(=O)(=O)Nc2nc(CN3CCOCC3)nc3sc4c(c23)CCCC4)ccc1F,-11%,10%,1%,-9%,-7%,6%
O=C(CCC1N=C2c3ccccc3N=C(SCc3ccc(Cl)cc3)N2C1=O)NCCc1ccccc1 (stereo unspecified),-38%,-2%,16%,-15%,/,89µM*
Cc1cc(C)cc(-n2c3nc4ccccc4nc3c3c(=O)n(Cc4ccco4)cnc32)c1,-11%,5%,35µM*,?,12%,2%
Cc1ccc(NC(=O)CCNC(=O)c2ccccc2Cl)cc1S(=O)(=O)N1CCOCC1,8%,-2%,/,-1%,41%,19%
CCOc1ncccc1C(=O)Nc1ccc(S(=O)(=O)Nc2nccs2)cc1,-5%,-2%,23%,-18%,16%,47%
O=C(Nc1ccccc1Cc1ccccc1)c1ccccc1NS(=O)(=O)c1ccc(Cl)s1,-13%,18%,?,79µM*,-1%,-14%
COc1ccc(N=C2S/C(=C\c3ccc(N4CCOCC4)o3)C(=O)N2CCc2c[nH]c3ccccc23)cc1,/,/,19%,/,1%,/
COC(=O)c1cc2ccsc2n1Cc1nc(-c2ccc(Cl)cc2)oc1C,-7%,0%,27%,1%,-2%,-17%
O=C(CSc1c(Cl)cccc1Cl)NC1CCCc2ccccc21 (stereo unspecified),0%,-13%,?,?,-8%,?
COc1ccccc1CN1CCCCC1C(=O)O (stereo unspecified),5%,-6%,-9%,-16%,2%,37%
COc1ccccc1CNC(=O)Cn1ccsc1=N,-3%,-9%,31%,-17%,10%,6%
O=C(Nc1ccc(Br)cc1F)c1cnn2c1NC(=C1CC1)C=C2C(F)F,32µM*,/,/,/,/,?
O=C(O)CCc1ccc(-c2cccs2)n1NC(=O)c1ccc(O)cc1,?,2%,?,89µM*,-3%,?
Cc1ccccc1-n1sc2cc(F)ccc2c1=O,-8%,?,14%,-11%,0%,82%
Cc1ccc(NC(=O)c2ccccc2Cl)cc1-n1cnnn1,-3%,-7%,17%,-21%,4%,65%
COc1cccc(C(=O)Oc2ccccc2/C=C\C(=O)c2cc3ccccc3o2)c1,-24%,-1%,14%,-3%,1%,?
O=C(NN=C1CCCC1)c1cc(O)cc(O)c1,?,-25%,20µM*,50µM*,11µM*,35µM*
Cc1cccc(OCC(=O)N=Nc2c(O)[nH]c3ccc([N+](=O)[O-])cc23)c1,1%,-1%,0%,?,2%,12%
O=C(Nn1cnnc1)c1ccc([N+](=O)[O-])cc1Cl,-2%,-1%,/,-6%,/,2%
O=C(COC(=O)c1ccccc1OCc1ccccc1Cl)NC1CC1,-1%,-3%,20µM*,-3%,-1%,13%
COc1cccc(C(c2c(C)[nH]n(-c3ccccc3)c2=O)c2c(C)[nH]n(-c3ccccc3)c2=O)c1O,-19%,1%,26%,9%,-2%,1µM*
O=C(O)c1cccc(N2C(=O)c3ccc(C(=O)c4cccc([N+](=O)[O-])c4)cc3C2=O)c1,-40%,-9%,-9%,56µM*,19%,-29%

# Screening results (PubChem)
